EPAC2 ant val: validation of human EPAC2 antagonists | Q8WZA2 | EPAC2 Rap1B BODIPY-GDP exchange, fluorescence | Potency, µM (titrated, usually from 112 µM), without a hit: at the top dose activity, negative = inhibition, most hits filed as inhibitors | 1.7% of 16,000 active | AID 1645886;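 further: 100% = activation by cAMP agonist control; nearly all actives have a fitted effect of over 40% in size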
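Normalized against a 6.5 mM cAMP agonist control, compounds were tested on 100 nM EPAC2 exchanging Rap1B-bound BODIPY-GDP (250 nM) for 50 uM GDP. Fluorescence drop (ex 480, em 540 nm) was tracked at room temperature over 30 min at 5-min intervals.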
EPAC1 ag val: validation of human EPAC1 agonists; O95398; EPAC1 Rap1b BODIPY-GDP exchange, fluorescence; Potency, µM, inactives show max response, positive = active, hits mostly activators; 1% of 16,000 active; further: nearly all actives have a fitted effect of over 70% in size
* hit, by the source's call; i = inactive; ? = inconclusive; . = no result given; ! = not active in a repeat; [ ] = remark or other dose. Hits are enriched below; roughly 3.1% of the tested compounds scored in any of these assays. The call rests on the fitted dose curve; in most records, active means well fitted curve in the direction sought with a large enough effect; inconclusive means small, poorly fitted or top-dose-only effect, or another doubt; inactive means no such curve, though single readings can be large; an effect the other way counts as inactive or inconclusive. Unless noted, on the % scale 0 is the no-effect control and ±100 the full control effect; potency means the concentration at half of the fitted maximal effect.

SMILES	EPAC2 ant val	EPAC1 ag val
O=C1OC2(c3ccccc31)c1cc(I)c(O)c(I)c1Oc1c2cc(I)c(O)c1I	i	32µM*
Cc1c(CC(C)(C)C(=O)O)n(Cc2ccc(Cl)cc2)c2ccc(F)cc12	45µM*	-9%
FC(F)OC(Cl)C(F)(F)F (stereo unspecified)	i	35µM*
CN(C)c1ccc(/C=C/c2ccnc3c2ccc2ccccc23)cc1	33%	?
COc1cccc(Nc2ncc3nc(-c4cccs4)c(=O)n(CCC#N)c3n2)c1	3%	?
Brc1c(Br)c(Br)c2n[nH]nc2c1Br	40µM*	-25%
CCCCCCCCCC[n+]1ccc(/C=C/c2c[nH]c3ccccc23)cc1	i	100µM*
OC[C@H]1OC([S-])[C@H](O)[C@@H](O)[C@@H]1O.[Au+] (stereo partly specified)	-28%	6%
CCOC(=O)N1CCN(Cc2ccc3c(c2)CN(C(=O)c2cc(-c4ccccc4)no2)CCO3)CC1	-18%	6%
Cc1noc(C)c1-c1nc(N2CCOCC2)c2ccccc2n1	2%	-31%
CCCCC[C@H](O)CC[C@H]1[C@H](O)CC(=O)[C@@H]1CCCCCCC(=O)O	-18%[11.4 µM]	-14%
COC(=O)C1=C(C)NC(C)=C([N+](=O)[O-])C1c1ccccc1C(F)(F)F (stereo unspecified)	40µM*!	2%
CN(C)CCC=C1c2ccccc2COc2ccccc21	5%	-4%
O=c1c(-c2cc(F)cc(F)c2)nc2cncnc2n1Cc1ccccc1Cl	-13%	?
CC(=O)OCC(=O)[C@@]1(O)[C@H](C)C[C@H]2[C@@H]3C[C@H](F)C4=CC(=O)C=C[C@]4(C)[C@H]3[C@@H](O)C[C@@]21C	6%	-21%
FC(F)(F)C(Cl)Br (stereo unspecified)	-19%	-43%
Cc1ccc2c(/C=C/c3ccc(N(C)C)cc3)ccnc2c1C	6%	100µM*
COC(=O)c1c(Cl)c(Cl)c(C(=O)OC)c(Cl)c1Cl	-22%	?
CCOC(=O)C1=C(C)NC(C)=C(C(=O)OC)C1c1cccc(Cl)c1Cl (stereo unspecified)	?	56µM*!
COc1ccc(CNc2ncncc2-c2cccnc2)c(OC)c1	-32%	8%
O=C[C@H](O)[C@@H](O)[C@H](O[C@H]1O[C@H](CO)[C@@H](O[C@H]2O[C@H](CO)[C@@H](O)[C@H](O)[C@H]2O)[C@H](O)[C@H]1O)[C@H](O)CO	12%	3%
Oc1cc(-c2nc3ccccc3s2)cc2c1OCCN(Cc1cn[nH]c1-c1ccc(Cl)cc1)C2	-24%	-3%
Cc1cc(N)c2cc(NC(=O)Nc3ccc4nc(C)cc(N)c4c3)ccc2n1	40µM*	56µM*
O=c1c(-c2cc(F)cc(F)c2)nc2cnc(N3CCNCC3)nc2n1Cc1cccs1	45µM*	?
CC1(C)[C@H]2CC[C@]1(C)[C@H](O)C2	10%	18%
SMILES	EPAC2 ant val	EPAC1 ag val
C(=C\c1nccc2ccccc12)/c1ccc(N2CCOCC2)cc1	6%	100µM*
CCOc1nc2cccc(C(=O)OC(C)OC(=O)OC3CCCCC3)c2n1Cc1ccc(-c2ccccc2-c2nn[nH]n2)cc1 (stereo unspecified)	56µM*	?
CCc1ccc2c(c1)N(CC(C)CN(C)C)c1ccccc1S2 (stereo unspecified)	-19%	-30%
COc1cc([C@@H]2c3cc4c(cc3C(O[C@@H]3O[C@@H]5CO[C@@H](C)O[C@H]5[C@H](O)[C@H]3O)C3COC(=O)[C@@H]32)OCO4)cc(OC)c1OP(=O)(O)O (stereo partly specified)	20%	-3%
COc1cc(=O)n2c(c1C(=O)NCc1ccco1)CCN(Cc1ccc(F)cc1Cl)CC2	-12%	5%
CC1CN(Cc2cccn2-c2cccnc2)Cc2cc(Cl)ccc2O1 (stereo unspecified)	-28%	11%
O=C(c1cnccn1)N1CCC2(CCCN(C(c3ccccc3)c3ccccc3)C2)CC1	?	-34%
Cc1cn([C@H]2C[C@H](F)[C@@H](CO)O2)c(=O)[nH]c1=O	-9%	-6%
O=c1c(-c2cccs2)nc2cnc(Oc3ccccc3)nc2n1Cc1cccs1	-22%	11%
CCN(CC)C(=O)c1cc(S(=O)(=O)Cc2ccccc2)c(N2CCC(c3ccccc3)CC2)cc1N(CC)CCN(C)C	-15%	-38%
CC[C@H]1OC(=O)[C@H](C)[C@@H](O[C@H]2C[C@@](C)(OC)[C@@H](O)[C@H](C)O2)[C@H](C)[C@@H](O[C@@H]2O[C@H](C)C[C@H](N(C)C)[C@H]2O)[C@](C)(O)C[C@@H](C)/C(=N\OCOCCOC)[C@H](C)[C@@H](O)[C@]1(C)O	17%[56.6 µM]	-27%
CN1CCN(c2ncc3nc(-c4cccs4)c(=O)n(Cc4cccs4)c3n2)CC1	4%	-12%
COc1ccc(-c2nc3cnc(N(C)C)nc3n(-c3ccccc3)c2=O)cc1	30%	-94%
COc1ccccc1N1CCN(c2nc(CNC(=O)c3ccc4c(c3)OCO4)nc3ccccc23)CC1	?	10%
CC(C)(C)C(=O)OCC(=O)[C@H]1CC[C@H]2[C@@H]3CCC4=CC(=O)CC[C@]4(C)[C@H]3CC[C@]12C	-17%	-24%
COc1ccc(/C=C/C(=O)c2ccc(OC)cc2OC)cc1	16µM*	14%
O=C(O)c1cc(O)c2c(c1)[C@H]([C@H]1c3cc(C(=O)O)cc(O)c3C(=O)c3c(O[C@@H]4O[C@H](CO)[C@@H](O)[C@H](O)[C@H]4O)cccc31)c1cccc(O[C@@H]3O[C@H](CO)[C@@H](O)[C@H](O)[C@H]3O)c1C2=O	79µM*	?
CCOC(=O)N1CCN(Cc2ccc3c(c2)CN(C(=O)c2ccc4ncccc4c2)CCO3)CC1	-11%	1%
CCCCCCCCCCCCCCCCCCOCC(COP(=O)([O-])OCC[N+](C)(C)C)OC (stereo unspecified)	7%	-24%
COc1cccc(-c2nc3cc4c(cc3cc2CN(C(=O)c2csc(C)n2)C2CC2)CCC4)c1OC	-2%	0%
C(=C\c1ccnc2ccccc12)/c1ccc(N2CCNCC2)cc1	-29%	-53%
C=C[C@@](C)(O)CC[C@@H]1[C@@]2(C)CCCC(C)(C)[C@@H]2CC[C@@]1(C)O	?	-27%
COc1cc(OC)c(OC)cc1CN1CCOc2ccc(CN3CCN(C(C)=O)CC3)cc2C1	-6%	-20%
COc1ccc(C(=O)N2CCC[C@@]3(CCN(Cc4cc(C(F)(F)F)cc(C(F)(F)F)c4)C3)C2)cc1	14µM*	-109%
CCCCCCC[n+]1ccc(/C=C/c2c(C)[nH]c3ccccc23)cc1	i	100µM*
SMILES	EPAC2 ant val	EPAC1 ag val
CC[C@@]1([C@@H]2O[C@@H]([C@H]3O[C@@](O)(CO)[C@H](C)C[C@@H]3C)C[C@@H]2C)CC[C@H]([C@]2(C)CC[C@]3(C[C@H](O)[C@@H](C)[C@@H]([C@@H](C)[C@@H](OC)[C@H](C)C(=O)O)O3)O2)O1 (stereo in doubt)	-12%	-29%
Nc1ncnc2c1nc(Cl)n2C1OC(CO)C(O)C1O (stereo unspecified)	-4%	18%
O=C(CCn1cncn1)NCC1Cc2cc(-c3ccsc3)cc(Cl)c2O1 (stereo unspecified)	-24%	?
CC1(COc2ccc(C[C@H]3SC(=O)NC3=O)cc2)CCCCC1	?	-14%
Cn1cc(-c2nc3cnc(N4CCOCC4)nc3n(CCC#N)c2=O)c2ccccc21	12%	112µM*
CCOC(=O)N1CCN(Cc2ccc3c(c2)CN(C(=O)c2cc(-c4ccccc4)on2)CCO3)CC1	-17%	7%
COc1cccc(Nc2ncc3nc(-c4cccs4)c(=O)n(Cc4cccs4)c3n2)c1	4%	?
CCC(Oc1ccccc1)C(=O)N[C@@H]1C(=O)N2[C@@H]1SC(C)(C)[C@@H]2C(=O)O (stereo partly specified)	5%	-20%
